According to PubChem BioAssay (NCATS):
Values without a mark were called inactive. For part of these data: Results with a measured potency or affinity are listed apart. Active and inactive are the calls of the source. No rule for the calls is given here.

Legend:
[1] = Ebola virus entry assay, green fluorescence channel
[2] = Ebola virus entry assay, blue channel fluorescence
[3] = Ebola virus entry assay, ratio channel
[4] = Ebola virus entry assay, green channel fluorescence
[5] = Ebola virus entry assay, reporter ratio channel; Channel type: primary
[6] = Ebola virus entry assay, blue channel (ratio component)
For efficacy in this document: 0% is about no effect.

Row | SMILES | efficacy [1] | outcome [2] | outcome [3] | outcome [4] | outcome [5] | AC50 [2] | AC50 [5] | AC50 [3] | outcome [6]
1 | Sc1ccccc1Cl | 41.3% | inactive | inactive | inactive | inactive | – | – | – | –
2 | CCN(CC)CCSC(=O)C(c1ccccc1)c1ccccc1 | -29.7% | – | inactive | inactive | – | 31.6 µM (active) | 39.8 µM (active) | – | –
3 | CCN1CCCC1CNC(=O)C(O)(c1ccccc1)c1ccccc1 (stereo not drawn) | 28.7% | – | – | inactive | – | 15.8 µM (active) | 20 µM (active) | 20 µM (active) | –
4 | CCOC(=O)[C@H](CCc1ccccc1)N[C@H]1CS[C@H](c2cccs2)CN(CC(=O)O)C1=O | 24% | inactive | inactive | inactive | inactive | – | – | – | –
5 | CC(C)OC(=O)C(C(=O)OC(C)C)=C1SC=CS1 | -38.6% | – | inactive | inactive | inactive | 39.8 µM (active) | – | – | –
6 | CN(C)CCN(Cc1ccccc1)c1ccccn1 | 35.7% | – | – | inactive | – | 22.4 µM (active) | 20 µM (active) | 20 µM (active) | –
7 | Cc1cc2c(OCC(CNC(C)(C)C)OC(=O)c3ccccc3)cccc2[nH]1 (stereo not drawn) | 15.1% | – | – | inactive | – | 25.1 µM (active) | 28.2 µM (active) | 28.2 µM (active) | –
8 | CCOC(=O)C1=C[C@]2(CC)CCCN3CCc4c(n1c1ccccc41)[C@@H]32 | -42.6% | – | – | inactive | – | 12.6 µM (active) | 17.8 µM (active) | 17.8 µM (active) | –
9 | COc1ccc(CN(CCN(C)C)c2ccccn2)cc1 | 22.5% | – | – | inactive | – | 15.8 µM (active) | 15.8 µM (active) | 15.8 µM (active) | –
10 | Cc1ccc(CCn2c3c(c4cc(Cl)ccc42)CN(C)CC3)cn1 | 26.4% | – | – | inactive | – | 14.1 µM (active) | 17.8 µM (active) | 17.8 µM (active) | –
11 | C#C[C@]1(O)CC[C@H]2[C@@H]3CCc4cc(O)ccc4[C@H]3CC[C@@]21C | -19.9% | – | – | inactive | – | 11.2 µM (active) | 11.2 µM (active) | 11.2 µM (active) | –
12 | COc1ccc2nc(NC(=O)Nc3ccccc3)sc2c1 | -33.8% | – | – | inactive | – | 22.4 µM (active) | 15.8 µM (active) | 15.8 µM (active) | –
13 | CCN(CC)CCNC(C(=O)OCCC(C)C)c1ccccc1 (stereo not drawn) | 47.8% | – | – | inactive | – | 31.6 µM (active) | 22.4 µM (active) | 22.4 µM (active) | –
14 | Cc1cc(=O)oc2cc(O)ccc12 | -26.6% | inactive | inactive | inactive | inactive | – | – | – | –
15 | CCN1CCN(c2cc(-c3ccc(F)cc3)c3c(n2)CCCCCC3)CC1 | 32.1% | – | – | inactive | – | 1.41 µM (active) | 1.78 µM (active) | 1.78 µM (active) | –
16 | Clc1ccc(C(Cn2ccnc2)OCc2ccsc2Cl)c(Cl)c1 (stereo not drawn) | 49.7% | – | – | inactive | – | 10 µM (active) | 8.91 µM (active) | 8.91 µM (active) | –
17 | CC[C@H](c1ccc(O)cc1)[C@@H](CC)c1ccc(O)cc1 | -12.4% | – | – | inactive | – | 20 µM (active) | 25.1 µM (active) | 25.1 µM (active) | –
18 | Cc1c(-c2ccccc2)oc2c(C(=O)OCCN3CCCCC3)cccc2c1=O | -55.6% | inactive | inactive | inactive | inactive | – | – | – | –

Row | SMILES | efficacy [1] | outcome [2] | outcome [3] | outcome [4] | outcome [5] | AC50 [2] | AC50 [5] | AC50 [3] | outcome [6]
19 | CCS(=O)(=O)C(C)(C)S(=O)(=O)CC | -10.5% | inactive | inactive | inactive | inactive | – | – | – | –
20 | Cc1c(C)n(CCN(C)C)c2ccc(C(=O)OCCN(C)C)cc12 | -26.4% | – | – | inactive | – | 2.24 µM (active) | 2.51 µM (active) | 2.51 µM (active) | –
21 | c1ccc(CCNc2nc(-c3ccccc3)cs2)cc1 | 29.5% | – | inactive | inactive | – | 39.8 µM (active) | 39.8 µM (active) | – | –
22 | CC(C)C[C@@H](N)C(=O)O | 14.3% | inactive | inactive | inactive | inactive | – | – | – | –
23 | CCC1(CC)C(=O)NC(=O)NC1=O | -16.1% | inactive | inactive | inactive | inactive | – | – | – | –
24 | CC(=O)Oc1ccc2c(c1)CC[C@@H]1[C@@H]2CC[C@]2(C)[C@@H](O)CC[C@@H]12 | 11.1% | – | – | inactive | – | 35.5 µM (active) | 22.4 µM (active) | 22.4 µM (active) | –
25 | CC(C)=CCN1CC[C@@]2(C)c3cc(O)ccc3C[C@@H]1[C@@H]2C | 36% | – | – | inactive | – | 31.6 µM (active) | 31.6 µM (active) | 31.6 µM (active) | –
26 | CCCN(CCC)CCc1c[nH]c2ccccc12 | 39.8% | – | – | inactive | – | 35.5 µM (active) | 31.6 µM (active) | 31.6 µM (active) | –
27 | OC(CCN1CCCCC1)(c1ccccc1)C1CC2C=CC1C2 (stereo not drawn) | -14.6% | – | inactive | inactive | inactive | 12.6 µM (active) | – | – | –
28 | C[C@H](N)C(=O)N[C@@H](C)C(=O)NC1[C@H]2CN(c3nc4c(cc3F)c(=O)c(C(=O)O)cn4-c3ccc(F)cc3F)C[C@@H]12 (stereo partly drawn) | 11% | inactive | inactive | inactive | inactive | – | – | – | –
29 | O=C(/C=C/c1ccc(O)c(O)c1)O[C@@H]1C[C@@](OC(=O)/C=C/c2ccc(O)c(O)c2)(C(=O)O)C[C@@H](O)[C@@H]1O | 21.8% | – | – | inactive | – | 28.2 µM (active) | 20 µM (active) | 20 µM (active) | –
30 | CC(C)OC(=O)c1cc2c(OCC(O)CNC(C)(C)C)cccc2[nH]1 (stereo not drawn) | -19.4% | – | – | inactive | – | 28.2 µM (active) | 31.6 µM (active) | 31.6 µM (active) | –
31 | CCCOc1ccccc1-c1nc2n[nH]nc2c(=O)[nH]1 | 11% | inactive | inactive | inactive | inactive | – | – | – | –
32 | CC(CNC1CCCCC1)OC(=O)c1ccccc1 (stereo not drawn) | 19.5% | – | – | inactive | – | 8.91 µM (active) | 8.91 µM (active) | 8.91 µM (active) | –
33 | Fc1ccc(C(c2ccc(F)cc2)N2CCNCC2)cc1 | 28.7% | – | – | inactive | – | 10 µM (active) | 10 µM (active) | 10 µM (active) | –
34 | O=C(CCl)c1ccc(Cl)cc1Cl | -14.1% | inactive | inactive | inactive | inactive | – | – | – | inactive
35 | CC(C)[C@@H]1CC[C@@H](C)CC1=O | -22.8% | inactive | inactive | inactive | inactive | – | – | – | inactive
36 | COc1ccc(C(Cl)=C(c2ccc(OC)cc2)c2ccc(OC)cc2)cc1 | 25.3% | inactive | inactive | inactive | inactive | – | – | – | inactive
